The whole screen tested about 2,200 compounds, of which about 2,000 (91%) were called active.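 How the source made its calls: active means luminescence in either of two replicates above the same-plate mean plus 3 SD of the low-dose dopamine control; inactive means the rest.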 The set was probably picked from earlier hits. A selection follows.
These molecules were tested against D(1A) dopamine receptor (Homo sapiens) (UniProt P21728) (assay: D1 receptor positive allosteric modulators, retest, confirmation, cell-based, HEK293 D1, CRE-luciferase, duplicate (AID 642)). Conditions: dopamine EC30 potentiation, at 10 µM, active compounds read high.
Chain of D(1A) dopamine receptor (Homo sapiens) (P21728 whole entry, looked up): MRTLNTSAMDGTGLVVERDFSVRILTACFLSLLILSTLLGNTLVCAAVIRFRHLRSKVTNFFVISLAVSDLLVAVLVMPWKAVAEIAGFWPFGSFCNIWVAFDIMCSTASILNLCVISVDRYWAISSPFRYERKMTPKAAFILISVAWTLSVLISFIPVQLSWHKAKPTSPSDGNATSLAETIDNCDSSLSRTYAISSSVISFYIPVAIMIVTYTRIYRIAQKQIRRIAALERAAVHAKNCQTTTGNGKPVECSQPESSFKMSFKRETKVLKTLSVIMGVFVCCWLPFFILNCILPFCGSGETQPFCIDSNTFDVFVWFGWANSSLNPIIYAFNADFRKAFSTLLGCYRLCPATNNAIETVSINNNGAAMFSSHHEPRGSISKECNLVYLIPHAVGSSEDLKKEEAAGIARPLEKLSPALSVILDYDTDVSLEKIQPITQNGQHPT
In the case of `CCC(=NCc1ccco1)c1c(O)n(Cc2ccccc2)c(=O)[nH]c1=O`, the luminescence is reported as 18900 (active).

Source: PubChem BioAssay AID642 (Vanderbilt High Throughput Screening Facility, 2007)
